Source: PubChem
An excerpt weighted towards active compounds, which were near 2.4% of everything screened.
D2 ag-1: agonists of human D2 dopamine receptor (beta-arrestin); P14416; DiscoveRx PathHunter D2 beta-arrestin, luminescence, 90 min; 100% = 57 uM dopamine signal; activation, % (concentration not given with the values); 0.084% of 360,000 active; AID 624465; in the data active = activation above about 40%; inconclusive = between about 15% and that limit
Target sequence (P14416 whole entry, looked up): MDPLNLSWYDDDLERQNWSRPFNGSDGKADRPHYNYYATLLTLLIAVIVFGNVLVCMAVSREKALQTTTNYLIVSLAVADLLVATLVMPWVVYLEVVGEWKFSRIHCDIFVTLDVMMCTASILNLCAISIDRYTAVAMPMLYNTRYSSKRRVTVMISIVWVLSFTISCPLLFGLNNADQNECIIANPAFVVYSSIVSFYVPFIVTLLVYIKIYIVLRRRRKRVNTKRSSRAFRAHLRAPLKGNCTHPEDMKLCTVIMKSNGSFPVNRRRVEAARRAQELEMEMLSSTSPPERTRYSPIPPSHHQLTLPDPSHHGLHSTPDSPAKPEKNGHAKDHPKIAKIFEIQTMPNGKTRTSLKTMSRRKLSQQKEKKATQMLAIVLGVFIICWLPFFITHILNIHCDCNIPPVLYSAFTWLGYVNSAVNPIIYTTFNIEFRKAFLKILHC
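DiscoveRx PathHunter D2 beta-arrestin cells (2,100/well) attached overnight, then compound-stimulated 90 min at 37 C in HBSS/10 mM HEPES/0.1% Tween-20 buffer; beta-galactosidase complementation read by luminescence after 1 h at ambient temperature. Dopamine 57 uM final (EC100) as control.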
D2 antag: antagonizes the human D2 dopamine receptor; P14416; HEK293 TREx D2 cells, calcium flux, dopamine EC80; inhibition, % at 10 µM; 2% of 340,000 active; AID 485344; in the data active = inhibition above about 30%; inactive = below that, where a call was filed; also: 0% is about no effect
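Measurement of antagonist activity uses fluorescent calcium dye in inducible HEK293 T-REx D2 cells: 10 s baseline, compound addition with 180 s read, EC80 dopamine addition with a further 180 s read.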
D2 PAM-1: potentiates the human D2 dopamine receptor allosterically; AID 624464; P14416; 0.23% of 360,000 active; potentiation, % (no concentration beside the values); DiscoveRx D2 beta-arrestin cells, luminescence, 90 min; 100% = 57 uM dopamine signal; in the data active = potentiation above about 50%; inconclusive = mostly about 30% to 49%
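PathHunter D2 cells, attached overnight at 37 deg C, received compound in DMSO plus dopamine at EC20 (50 nM final) for 90 min at 37 deg C. Beta-arrestin recruitment was read as luminescence after 1 h with detection reagent at ambient temperature.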
D2 PAM-2: positively modulates the human D2 dopamine receptor allosterically; HEK293 T-REx D2, calcium flux, EC20 dopamine potentiation; potentiation, % at 10 µM; 0.34% of 340,000 active; P14416; AID 485347;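 active = potentiation over 3 SD above the plate norm, cut at about 30% in these data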; also: 0% is about no effect
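Primary screen. Calcium kinetics in induced HEK293 T-REx D2 cells: compound pre-addition 180 s, EC20 dopamine, 180 s more.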
D2 ag-2: D2 dopamine receptor (human) agonism | P14416 | HEK293 T-REx D2 cells, calcium flux agonist mode | activation, % at 2 µM | 0.53% of 340,000 active;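 active = activation over 3 SD above normal in the single-dose calcium agonist read, cut at about 30% in these data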; also: 0% is about no effect
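In this primary screen, compounds producing a positive calcium signal within 180 s of addition to tetracycline-induced, force-coupled HEK293 Trex D2 cells are flagged; cells are dye-loaded with a no-wash calcium kit beforehand.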
* = called active by the depositor; ? = inconclusive; nt = no result given.

SMILES	D2 ag-1	D2 antag	D2 PAM-1	D2 PAM-2	D2 ag-2
Cc1ccc(C(=O)NC2CC3CCC(C2)N3Cc2ccco2)cc1 (configuration not stated)	-3	21	-36	-26	0
COc1cccc(/C=N/NC(=O)CCc2c(C)n[nH]c2C)c1	1	-14	-9	9	0
COc1ccc(CNc2nc(NCc3ccc(OC)cc3)n(C(=O)c3ccccc3[N+](=O)[O-])n2)cc1	-3	31*	-1	10	1
CC(C)(C)c1cc(NC(=O)COC(=O)c2ccc3c(=O)n4c(nc3c2)CCC4)n(-c2ccccc2)n1	0	-10	3	46*	0
O=C(NCc1ccccc1CN1CCCC1)c1cc2cc(Cl)ccc2o1	5	40*	-3	-19	0
COc1ccc(CN2CCC(=O)N([C@H](CO)c3ccccc3)CC2)cc1	-2	52*	-20	-11	0
Cc1cc(NC(=O)C2CCCN2C(=O)Nc2c(C)cccc2C)ccc1-n1cnnn1 (configuration not stated)	-2	15	-13	14	0
N/C(=N\OC(=O)c1ccco1)c1cccc([N+](=O)[O-])c1	?	-5	81*	-2	1
CCOC(=O)c1c(C(=O)OCC)c(C)n(CCc2ccc(OC)c(OC)c2)c1C	2	33*	28	0	-3
O=C1c2cccc3c(N4CCCCC4)ccc(c23)C(=O)N1c1ccccn1	-3	-5	-4	0	37*
COCCn1c(C)cc(C(=O)COC(=O)c2ccc[nH]c2=O)c1C	0	62*	4	4	0
Fc1ccc(Nc2nc(NCc3ccccc3)nc3ccsc23)cc1	1	nt	-14	nt	nt
COc1ccc(NC(=O)/C(=C\c2ccc(OS(=O)(=O)c3ccc(C)cc3)cc2)NC(=O)c2ccccc2)cc1	-1	-16	7	40*	0
COc1cc2c(cc1OC)C(COc1ccc3c(C)cc(=O)oc3c1)N(C(=O)c1ccccc1C)CC2 (configuration not stated)	nt	nt	nt	nt	-1
CCOCCCNC(=O)Cc1ccc(F)cc1	nt	2	nt	-8	1
CCCCn1c(NCc2cc(Cl)ccc2O)nc2ccccc21	nt	nt	nt	-7	-1
CC(NC(=O)CCNC(=O)c1ccccc1Cl)c1ccc(-n2ccnc2)cc1 (configuration not stated)	-1	-26	-1	-4	0
COc1ccc(C(=O)c2ccccc2)c(OCC(=O)NC2CC2)c1	-2	-37	-10	13	0
O=C(Cn1c(=O)c2cccn2c2cccnc21)NCCCN1CCN(c2ccc(F)cc2)CC1	1	54*	-54	-27	20
C=CCN(c1ccccc1)S(=O)(=O)c1cccc(C(=O)NC2CCN(Cc3ccccc3)CC2)c1	-4	66*	-32	-10	0
Cn1ccnc1C1CCCCN1C(=O)c1cc(COc2ccc(F)cc2F)on1 (configuration not stated)	-1	-8	-4	8	0
CCC1(c2ccccc2)NC(=O)N(CC(=O)Nc2cc(S(=O)(=O)N3CCCCCC3)ccc2OC)C1=O (configuration not stated)	8	nt	63*	nt	nt
CCOC(=O)N1CC=C2C(C#N)=C(N)C(C#N)(C#N)[C@H](c3cccs3)C2C1 (some centres not stated)	-4	-18	-5	72*	0
COc1cccc(N2CCN(Cc3ncc(-c4ccccc4)o3)CC2)c1	-1	48*	-17	-28	-1
Nc1ccc(C#Cc2ccc3c(=O)c4ccccc4oc3c2)cc1	-2	41*	-9	-6	2
SMILES	D2 ag-1	D2 antag	D2 PAM-1	D2 PAM-2	D2 ag-2
O=C(O)c1ccc(NC(=O)C2C3CCC(C3)C2C(=O)O)cc1 (configuration not stated)	-2	-8	4	1	0
O=C(CN1CCN(c2ccc([N+](=O)[O-])cc2Cl)CC1)N1CCOCC1	-1	-9	1	-4	0
Clc1ccc(-n2c(Cc3ccccc3)nnc2SCc2nc(-c3cccs3)no2)cc1	nt	nt	nt	-7	2
O=C(Nc1ccc(C(=O)OCc2cc(=O)n3c4c(sc3n2)CCCC4)cc1)c1ccc(F)cc1	nt	nt	nt	1	-2
C=CCN(CC=C)CC(O)CN(c1cc([N+](=O)[O-])ccc1OC)S(=O)(=O)c1ccccc1 (configuration not stated)	0	66*	-18	-25	1
CC1=C(C(=O)OCc2ccccc2)C(c2cccc(F)c2)NC(=O)N1 (configuration not stated)	44*	3	72*	1	-1
